44 molecules from the antibiotic and cytotoxicity screens of Wong et al. (2023) can be followed below.

Out of some 39,000 compounds screened, about 3,300 (8.5%) were called active. Shown is part of a subset that was picked to be rich in actives.

The assay deals with HepG2. The assay is described as follows: cytotoxicity call (relative viability < 0.9). To be noted: 10 µM.
As to `COc1ccc(S(=O)(=O)Nc2cccc3c2O[C@H](CN(C)C(=O)Nc2c(C)noc2C)[C@@H](C)CN([C@@H](C)CO)C3=O)cc1`, the cytotoxicity call is “inactive”. The same measure for `COc1ccc(CN(C)C[C@H]2Oc3c(NC(=O)c4ccc(-c5nccs5)cc4)cccc3C(=O)N([C@@H](C)CO)C[C@H]2C)cc1`: “inactive”; for `C[C@@H]1CCCCO[C@H](CN(C)S(=O)(=O)c2ccc(Cl)cc2)[C@@H](C)CN([C@@H](C)CO)C(=O)c2cc(NS(=O)(=O)c3ccc(Cl)cc3)ccc2O1`: “inactive”; for `C[C@@H]1CCCCO[C@@H](CN(C)C(=O)Cc2ccccc2)[C@@H](C)CN([C@@H](C)CO)C(=O)c2cc(NS(=O)(=O)c3ccc(Cl)cc3)ccc2O1`: “inactive”. As for `Cc1ccc(-c2ccc3c(c2)O[C@@H](CN(C)C(=O)CN(C)C)[C@H](C)CN([C@@H](C)CO)S3(=O)=O)cc1`, the entry is “inactive”; as for `C[C@H]1CCCCO[C@H](CN(C)S(=O)(=O)c2ccccc2)[C@@H](C)CN([C@@H](C)CO)C(=O)c2cc(NC(=O)Nc3ccc(F)cc3)ccc2O1`, “active”. As for `CC(C)C[C@H](N)C(=O)N[C@@H](C)C(=O)O`, the entry is “active”; as for `C[C@@H]1CN([C@@H](C)CO)S(=O)(=O)c2ccc(C#Cc3ccccc3)cc2O[C@@H]1CN(C)S(=O)(=O)c1ccccc1F`, “inactive”; as for `O=C(C[C@H]1C[C@H]2c3cc(NC(=O)NC4CCCC4)ccc3O[C@H]2[C@@H](CO)O1)NCc1ccc(-c2ccccc2)cc1`, “inactive”. For the molecule `O=C1O[C@@H](c2ccccc2)[C@@H](c2ccccc2)N2[C@@H](c3ccc(OCCO)cc3)[C@]3(C(=O)Nc4ccc(C#CC5(O)CCCCCC5)cc43)[C@@H](C(=O)NC[C@H](O)c3ccccc3)[C@H]12`, the cytotoxicity call is “inactive”. The same measure for `C[C@H](CO)N1C[C@H](C)[C@H](CN(C)CC2CCCCC2)OCCCC[C@H](C)Oc2ccc(NC(=O)Nc3ccccc3)cc2C1=O`: “active”; for `Cc1noc(C)c1NC(=O)N(C)C[C@H]1Oc2ccc(NC(=O)c3ccncc3)cc2C(=O)N([C@@H](C)CO)C[C@@H]1C`: “inactive”; for `C[C@H]1CN([C@@H](C)CO)C(=O)Cc2cc(NC(=O)Nc3cccc(C(F)(F)F)c3)ccc2O[C@H]1CN(C)S(=O)(=O)c1ccc(Oc2ccccc2)cc1`: “active”. The same measure for `C[C@@H]1CN([C@@H](C)CO)C(=O)c2cc(C#Cc3cccc(F)c3)cnc2O[C@@H]1CN(C)Cc1ccccn1`: “inactive”. The same measure for `C[C@@H]1CCCCO[C@H](CN(C)C(=O)Nc2ccc3c(c2)OCO3)[C@H](C)CN([C@@H](C)CO)C(=O)c2cc(NS(=O)(=O)c3ccc(Cl)cc3)ccc2O1`: “inactive”; for `COC(=O)C1=C2CC[C@H](CO)NC(=O)N[C@H](Cc3ccccc3)C(=O)NCc3cn(nn3)C[C@H](Cc3ccccc3)NC(=O)c3oc(c(C(=O)OC)c3C(=O)OC)CC[C@H](CO)NC(=O)N[C@H](Cc3ccccc3)C(=O)NCc3cn(nn3)C[C@H](Cc3ccccc3)NC(=O)C(=C1C(=O)OC)O2`: “inactive”; for `C[C@@H]1CN([C@H](C)CO)C(=O)c2cc(NC(=O)C3CCCCC3)ccc2O[C@H]1CN(C)C(=O)Nc1cccc2ccccc12`: “inactive”. In the case of `COc1cc(C=CC(=O)N2CCCCCCC2)cc(OC)c1OC`, the cytotoxicity call is “inactive”. The same measure for `C[C@@H]1CN([C@H](C)CO)C(=O)c2cc(NS(=O)(=O)c3ccc(F)cc3)ccc2O[C@@H](C)CCCCO[C@H]1CN(C)CC1CCCCC1`: “active”; for `C[C@@H]1CN([C@@H](C)CO)C(=O)Cc2cc(NS(=O)(=O)c3cccs3)ccc2O[C@@H]1CN(C)Cc1ccc(Oc2ccccc2)cc1`: “inactive”. For the molecule `C[C@@H]1CN([C@@H](C)CO)C(=O)c2cccc(NC(=O)Nc3ccc(C(F)(F)F)cc3)c2O[C@@H]1CN(C)C(=O)NC1CCCCC1`, the cytotoxicity call is “inactive”. The same measure for `CCCCN(CCCC)CCCOC(=O)c1ccc(N)cc1.O=S(=O)(O)O`: “inactive”.

For `C[C@@H]1CN([C@H](C)CO)C(=O)c2cc(NS(=O)(=O)c3ccc(Cl)cc3)ccc2O[C@@H](C)CCCCO[C@@H]1CN(C)C(=O)CCC(F)(F)F`, the cytotoxicity call is “inactive”. As for `COc1ccc(S(=O)(=O)N(C)C[C@H]2Oc3c(NS(=O)(=O)c4ccccc4)cccc3C(=O)N([C@H](C)CO)C[C@H]2C)cc1`, the entry is “inactive”; as for `C[C@H](CO)N1C[C@H](C)[C@H](CN(C)C(=O)c2ccncc2)Oc2cc(C#C[C@@H](C)O)ccc2S1(=O)=O`, “inactive”.

On to `C[C@H](NC(=O)N(C)C[C@H]1OCc2ccccc2-c2c(n(C)c3ccccc23)C(=O)N([C@@H](C)CO)C[C@@H]1C)c1ccccc1`, for which the cytotoxicity call is “inactive”. As for `C[C@@H]1CCCCO[C@@H](CN(C)C(=O)CCCN(C)C)[C@H](C)CN([C@@H](C)CO)C(=O)c2cc(NS(=O)(=O)c3cn(C)cn3)ccc2O1`, the cytotoxicity call is “inactive”. The same measure for `O=C(C[C@@H]1CC[C@@H](NC(=O)c2cccnc2)[C@H](CO)O1)NCCN1CCCCC1`: “inactive”. As for `CC(C)CC#Cc1ccc2c(c1)O[C@@H](CN(C)C(=O)c1ccncc1)[C@H](C)CN([C@H](C)CO)S2(=O)=O`, the entry is “inactive”; as for `C[C@@H]1CN([C@@H](C)CO)S(=O)(=O)c2ccc(-c3ccncc3)cc2O[C@H]1CN(C)Cc1ccc(Oc2ccccc2)cc1`, “active”. Take `N[C@@H](CSCc1ccccc1Cl)C(=O)O`: the cytotoxicity call was “inactive”. As for `C[C@H](CO)N1C[C@H](C)[C@@H](CN(C)CC2CCCCC2)OCCCC[C@H](C)Oc2ccc(NC(=O)Nc3ccc(F)cc3)cc2C1=O`, the entry is “active”; as for `C[C@@H]1CCCCO[C@@H](CN(C)C(=O)Nc2cccc3ccccc23)[C@@H](C)CN([C@@H](C)CO)C(=O)c2cc(NC(=O)Nc3ccc(C(F)(F)F)cc3)ccc2O1`, “inactive”. The same measure for `Cc1ccc(S(=O)(=O)N(C)C[C@@H]2OCCCC[C@H](C)Oc3ccc(NC(=O)NC4CCCCC4)cc3C(=O)N([C@H](C)CO)C[C@@H]2C)cc1`: “inactive”; for `COc1ccccc1C(=O)Nc1ccc2c(c1)C(=O)N(C)[C@@H]1CC[C@H](CC(=O)NCc3ccc(Cl)c(Cl)c3)O[C@H]1CO2`: “inactive”; for `COc1ccc(S(=O)(=O)N(C)C[C@@H]2OCCCC[C@H](C)Oc3ccc(NS(=O)(=O)c4ccc(Cl)cc4)cc3C(=O)N([C@@H](C)CO)C[C@@H]2C)cc1`: “active”.

Turning to `O=C(N/N=C/[C@H](O)[C@@H](O)[C@@H](O)[C@H](O)C(=O)O)c1ccccn1`, the cytotoxicity call is “inactive”. The same measure for `CN1CCN(C(=O)C[C@@H]2CC[C@@H](NC(=O)Cc3ccccn3)[C@@H](CO)O2)CC1`: “inactive”; for `C[C@]1(C(=O)NCC(F)(F)F)c2ccccc2C(=O)N(Cc2cc(F)cc(C(F)(F)F)c2)[C@H]1c1ccc(CO)cc1`: “inactive”; for `C[C@@H]1CN([C@@H](C)CO)C(=O)c2cc(NC(=O)CCCN(C)C)ccc2O[C@@H](C)CCCCO[C@@H]1CN(C)S(=O)(=O)c1cn(C)cn1`: “inactive”. As for `C[C@H](CO)N1C[C@H](C)[C@H](CN(C)S(=O)(=O)c2cccs2)Oc2ncc(C#Cc3cccc(F)c3)cc2C1=O`, the entry is “inactive”.

For the molecule `C[C@H](CO)N1C[C@H](C)[C@H](CN(C)C(=O)Cc2ccccc2)OCCCC[C@H](C)Oc2ccc(NC(=O)Nc3cccc4ccccc34)cc2C1=O`, the cytotoxicity call was “inactive”. The same measure for `Cc1ccc(NC(=O)c2ccc(CN3CCN(C)CC3)cc2)cc1Nc1nccc(-c2cccnc2)n1`: “inactive”; for `COc1ccc(S(=O)(=O)Nc2ccc3c(c2)C(=O)N([C@H](C)CO)C[C@@H](C)[C@@H](CN(C)Cc2ccc4c(c2)OCO4)OCCCC[C@@H](C)O3)cc1`: “inactive”.
